Most compounds without a hit are left out; they make up all but 7.3% or so of the library.
ELG1 genotoxic: qHTS screen for small molecules that induce genotoxicity in human embryonic kidney (HEK293T) cells expressing luciferase-tagged ELG1; HEK293T ELG1-luciferase reporter, luminescence, 16 h; 1.3% of 330,000 active; Potency, µM (titrated, usually from 46 µM), for the others: at the top dose activity change, positive = activation, actives largely listed as activators; also: % of control where 0% means no effect; nearly all actives have a fitted effect of over 60% in size
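Genotoxic stress is detected as increased luminescence from luciferase-tagged ELG1 in HEK293T cells, measured with ONE-Glo after a 16 hr treatment at 37 °C.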
Rab9 prom act: qHTS Assay for Rab9 Promoter Activators; Potency, µM (top dose mostly 9.22 µM), for the others: at the top dose activation, negative = inhibition, most hits filed as activators; Huh7 Rab9 promoter-luciferase reporter, luminescence, 24 h; 2.8% of 320,000 active; AID 485297, 2010; also: % of control where 0% means no effect; nearly all actives have a fitted effect of over 60% in size
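Huh7 reporter line, Rab9 promoter upstream of luciferase. Compound exposure 24 h at 37 °C in reduced-serum medium with 10% FBS. Read-out: luminescence.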
FLuc modulator: qHTS profiling assay for firefly luciferase inhibitor/activator using purifed enzyme and Km concentrations of substrates (counterscreen for miR-21 project) | Luciferin 4-monooxygenase (Photinus pyralis), P08659 | Potency, µM (titrated, usually from 57.5 µM), without a hit: at the top dose activity change, negative = inhibition, hits mostly inhibitors | 6.9% of 360,000 active | purified FLuc, Km substrates, luminescence inhibition;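 also: plate controls were vehicle for no effect and reference inhibitor for full effect; nearly all actives have a fitted effect of over 55% in size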
Target sequence (P08659 whole entry, looked up): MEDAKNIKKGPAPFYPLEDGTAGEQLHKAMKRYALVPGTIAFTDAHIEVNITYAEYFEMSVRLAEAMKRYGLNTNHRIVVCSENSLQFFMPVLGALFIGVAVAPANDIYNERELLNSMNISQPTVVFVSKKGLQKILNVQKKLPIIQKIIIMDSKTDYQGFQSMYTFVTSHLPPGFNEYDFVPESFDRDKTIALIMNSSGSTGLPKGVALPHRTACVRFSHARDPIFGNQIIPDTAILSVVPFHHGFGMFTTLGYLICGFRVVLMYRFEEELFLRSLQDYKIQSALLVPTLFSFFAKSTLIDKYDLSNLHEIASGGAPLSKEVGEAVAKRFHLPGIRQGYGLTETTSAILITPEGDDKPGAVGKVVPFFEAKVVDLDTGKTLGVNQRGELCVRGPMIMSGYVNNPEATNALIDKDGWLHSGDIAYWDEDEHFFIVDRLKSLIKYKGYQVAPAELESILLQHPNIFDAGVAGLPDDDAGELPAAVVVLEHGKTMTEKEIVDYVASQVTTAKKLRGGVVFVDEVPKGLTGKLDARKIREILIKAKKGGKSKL
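Biochemical qHTS of compounds, final roughly 60 µM downward over six points, against 10 nM purified firefly luciferase using Km concentrations of substrates (10 uM D-luciferin, 10 uM ATP) in Tris acetate pH 7.5 buffer; luminescence output.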
uPA surface inh: qHTS for Inhibitors of Cell Surface uPA Generation; 0.31% of 330,000 active; cell surface uPA generation assay, qHTS; Potency, µM (titrated, usually from 38.3 µM), for the others: at the highest dose activity change, negative = inhibition, hits mostly inhibitors; active = well fitted inhibition curve with a large enough effect; inconclusive = small, poorly fitted or top-dose-only effect; inactive = no such curve, though single readings can be large or run the other way; tested in mouse RAW 264.7 cells; also: % is scaled to controls: 0 for no effect and ±100 for the full control effect; nearly all actives have a fitted effect of over 55% in size
SMN2 splice enh: qHTS Assay for Enhancers of SMN2 Splice Variant Expression; HEK293 SMN2-luciferase splicing reporter, luminescence, 30-36 h; Potency, µM (doses to about 46.1 µM), for the others: at the highest dose activity change, positive = activation, usual class: activators; 2.8% of 210,000 active; also: % of control where 0% means no effect; nearly all actives have a fitted effect of over 55% in size
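HEK293 cells carry an SMN2 […]–luciferase reporter in which exon 7 inclusion puts luciferase in frame. Cells were plated 10-12 h before compound addition, then incubated 30-36 h at 37C. ONE-Glo luminescence was read; sodium butyrate at 4.5 mM final served as control.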
NPC1 promoter act: qHTS Assay for NPC1 Promoter Activators | Potency, µM (doses to about 9.22 µM), for the others: top-dose activation, usual class: activators | 2.4% of 320,000 active | Huh7 NPC1 promoter luciferase reporter, 24 h; also: % of control where 0% means no effect; nearly all actives have a fitted effect of over 60% in size
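Huh7 cells stably carrying NPC1 promoter–luciferase, plated in Opti-MEM with 10% FBS for 2 h, were exposed to compound in DMSO for 24 h at 37 °C; luciferase reagent was added for 10 min and luminescence read.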
An asterisk follows results filed as active; [ ] = dose if it differs, or a comment. Unless noted, calls follow the shape of the dose curve; as a rule, active = well fitted curve in the direction sought with a large enough effect; inconclusive = small, poorly fitted or top-dose-only effect, or another doubt; inactive = no such curve, though single readings can be large; an effect the other way counts as inactive or inconclusive. Potency is read from the fitted curve at half-maximal effect.

For CCS(=O)(=O)N1CCN(c2ccc([N+](=O)[O-])c(NCC3CCCO3)c2)CC1 (stereo not given) the results were ELG1 genotoxic 3%, Rab9 prom act 0%, FLuc modulator 4% and NPC1 promoter act -4%.
For Fc1cccc(Cl)c1/C=N/Nc1ccccn1 the results were ELG1 genotoxic 13%, Rab9 prom act 0%, FLuc modulator -6%, uPA surface inh 4%, SMN2 splice enh inconclusive and NPC1 promoter act 12%.
`COC(=O)[C@H](Cc1ccccc1)NC(=O)O[C@H]1C(=O)c2cc(OC)ccc2O[C@@H]1c1ccc(OC)c(Br)c1` gave SMN2 splice enh 4%.
`C=CCN1C(=O)C(C)(C)N(C(C)=O)c2ccccc21` gave ELG1 genotoxic 3%, Rab9 prom act -2%, FLuc modulator 1%, uPA surface inh -11%, SMN2 splice enh 5% and NPC1 promoter act -8%.
`COc1ccc(-c2cc(C(=O)N3CCCCCC3)c3cc(C)ccc3n2)cc1` gave ELG1 genotoxic -3%, Rab9 prom act 5%, FLuc modulator 12µM*, uPA surface inh 0% and NPC1 promoter act -6%.
COc1ccc(N=C2NC(=O)/C(=C/c3ccc(O)c(OC)c3)S2)cc1 was read as ELG1 genotoxic 12%, Rab9 prom act -2%, FLuc modulator inconclusive, uPA surface inh -5%, SMN2 splice enh -14% and NPC1 promoter act -5%.
For O=C(/C=C/c1cccs1)N1CCCC1 the results were ELG1 genotoxic 6%, Rab9 prom act 26%, FLuc modulator -4%, uPA surface inh 0% and NPC1 promoter act 0%.
For COc1ccc(N=[N+]([O-])c2ccc(OC)cc2)cc1 the results were uPA surface inh -7% and SMN2 splice enh 7.1µM*.
For COc1cc(C(=O)OCC#N)ccc1OCc1c(C)noc1C the results were ELG1 genotoxic inconclusive, Rab9 prom act -3%, FLuc modulator -1%, uPA surface inh 11µM* and NPC1 promoter act -11%.
For O=C(O)Cn1cnc2c(oc3ccccc32)c1=O the results were ELG1 genotoxic -1%, Rab9 prom act -4%, FLuc modulator -4%, uPA surface inh 1% and NPC1 promoter act -1%.
`O=C(N/N=C\c1ccncc1)c1ccccc1O` gave ELG1 genotoxic -5%, Rab9 prom act -1%, FLuc modulator 9.5µM*, uPA surface inh -1%, SMN2 splice enh 25% and NPC1 promoter act 13%.
CC1(C(=O)OCC(=O)Nc2ccc3ccccc3c2)CC1(Cl)Cl (stereo not given) was read as ELG1 genotoxic 1%, Rab9 prom act 26%, FLuc modulator 19µM*, uPA surface inh -4%, SMN2 splice enh 0% and NPC1 promoter act 17%.
Screening O=C(Nc1cccc(-c2cc3ccccc3oc2=O)c1)c1ccc(Br)o1 returned ELG1 genotoxic -2%, Rab9 prom act -3%, FLuc modulator -16%, uPA surface inh 4%, SMN2 splice enh 25% and NPC1 promoter act 0%.
COc1ccc(OC)c(NC(=O)Cn2ccc3ccccc3c2=O)c1 was read as FLuc modulator 0% and SMN2 splice enh -8%.
Cc1cccc(C)c1OCc1cc(C(=O)N2CCN(c3ccc(F)cc3)CC2)no1 was read as ELG1 genotoxic inconclusive, Rab9 prom act 1.1µM*, FLuc modulator 3.4µM*, uPA surface inh -15% and NPC1 promoter act 0.63µM*.
For Cc1ccc2c(c1)-c1c(cnc3cc(-c4ccc(F)cc4)nn13)CO2 the results were FLuc modulator 0% and SMN2 splice enh -1%.
Screening Cc1cc(C(=O)O)ccc1-c1ccc(/C=C2\NC(=O)N(Cc3ccc(F)cc3)C2=O)o1 returned ELG1 genotoxic -4%, Rab9 prom act -2%, FLuc modulator -8%, uPA surface inh 8% and NPC1 promoter act -3%.
`CN[C@H]1CCc2cc(OC)c(OC)c(OC)c2-c2ccc(N[C@@H]3CCCCNC3=O)c(=O)cc21` gave SMN2 splice enh -9%.
`COc1ccc(S(=O)(=O)N/N=C(/C)c2cccc(NC(=O)c3ccccc3Cl)c2)cc1` gave ELG1 genotoxic -3%, Rab9 prom act 0%, FLuc modulator 27µM*, uPA surface inh -12%, SMN2 splice enh -3% and NPC1 promoter act -3%.
Cc1cc(-c2cn3ccccc3n2)c(C)n1-c1ccccc1 was read as ELG1 genotoxic 15%, Rab9 prom act 1.1µM*, FLuc modulator 0.76µM*, uPA surface inh -9%, SMN2 splice enh 5.6µM* and NPC1 promoter act 1.6µM*.
CCC(=O)Nc1ccc2oc(-c3ccccc3Br)nc2c1 was read as ELG1 genotoxic inconclusive, Rab9 prom act 2µM*, FLuc modulator 3µM*, uPA surface inh 2%, SMN2 splice enh 10µM* and NPC1 promoter act 1.8µM*.
`Cc1oncc1-c1csc(-c2ccccc2)n1` gave ELG1 genotoxic inconclusive, Rab9 prom act 29%, FLuc modulator inconclusive, uPA surface inh 9%, SMN2 splice enh 13% and NPC1 promoter act 10%.
COc1ccc(CCNC(=O)c2ccc3c(c2)OCO3)cc1 was read as ELG1 genotoxic 15%, Rab9 prom act inconclusive, FLuc modulator inconclusive, uPA surface inh 1% and NPC1 promoter act 23%.
For CCOCCCNC(=O)c1ccccc1OC1CCN(S(C)(=O)=O)CC1 the results were ELG1 genotoxic 0%, Rab9 prom act -2%, FLuc modulator -2%, uPA surface inh 10% and NPC1 promoter act 0%.
CCC1CCC(C(=O)NC(C(=O)NCCN(CC(C)C)CC(C)C)C(C)C)CC1 (stereo not given) was read as FLuc modulator 2% and SMN2 splice enh -1%.
Screening CCC(C)NC(=O)c1nn(-c2ccc(C)cc2)c(=O)n(C)c1=O (stereo not given) returned FLuc modulator -3%.
`c1ccc2c(c1)NC1(CCCCC1)n1c-2nc2ccccc21` gave ELG1 genotoxic inconclusive, Rab9 prom act 28%, FLuc modulator 21µM*, SMN2 splice enh 25% and NPC1 promoter act inconclusive.
COc1ccccc1NC(=O)CSCc1cc(=O)c2cccc(Cl)c2[nH]1 was read as FLuc modulator 2%.
`Cc1cccc(NC(=S)NCc2ccc3c(c2)OCO3)c1` gave ELG1 genotoxic 1%, Rab9 prom act -9%, FLuc modulator -1%, uPA surface inh -3%, SMN2 splice enh 25% and NPC1 promoter act -2%.
`COc1cc(OC)cc(C(=O)Nc2ccc3nc4n(c(=O)c3c2)CCCCC4)c1` gave ELG1 genotoxic inconclusive, Rab9 prom act 3.5µM*, FLuc modulator 12µM*, uPA surface inh -28%, SMN2 splice enh 18µM* and NPC1 promoter act 3.2µM*.
Screening CCOc1ccc(-c2nc(-c3ccc(OC)cc3)no2)cc1OCC returned ELG1 genotoxic -1%, Rab9 prom act 1%, FLuc modulator -3%, uPA surface inh -1%, SMN2 splice enh -30% and NPC1 promoter act -1%.

Screening data as filed in PubChem BioAssay.
